Only some compounds are listed: those with a hit (about 1.7% of all), similar ones and a draw of the others.
CCHF vOTU inh: CCHFV vOTU protease inhibitors, primary screen, biochemical, Pep-AMC substrate, fluorescence | AID 651958, 2012 | inhibition, % at 11.5 µM | 0.55% of 370,000 active | Crimean-Congo hemorrhagic fever virus L polyprotein viral ovarian tumor (vOTU) protease …; in the data active means inhibition above about 30%; further: 0% = vehicle wells with enzyme and 100% = no enzyme wells
Mtb bLac sens: beta-lactam sensitization of Mtb H37Rv, H37Rv | 0.27% of 330,000 active | M. tuberculosis H37Rv growth with meropenem, percent inhibition | AID 434955, 2010 | inhibition, % at 25 µM; call rule not given here;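 further: growth measured after seven days incubation then overnight dye step; 0% = bacteria only wells and 100% = bacteria with antibiotic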
PfHsp40 yeast: rescue of yeast from PfHsp40 toxicity, primary screen, S. cerevisiae, ATP luminescence; S. cerevisiae expressing PfHsp40, growth rescue; growth rescue, % at 12.5 µM; 0.68% of 340,000 active; AID 504582, 2011; in the data active means growth rescue above about 28%, passing the limit was not always enough;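 further: yeast W303a lacking pdr1 and pdr3 grown in galactose medium; growth measured after three days at 30 °C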
Mtb hypoxia inh: PubChem AID 1159583; fluorescence inhibition, % (concentration not given with the values); 0.1% of 300,000 active; M. tuberculosis hypoxia-regulated fluorescent reporter, fluorescence; in the data active means fluorescence inhibition mostly above about 23%, no sharp cut-off; inactive means mostly below about 17%
RecA splice inh: Mtb RecA intein splicing inhibitors, primary screen, biochemical, fluorescence, HTS; Protein RecA (Mycobacterium tuberculosis (strain ATCC 25618 / H37Rv)), P9WHJ3; AID 2221, 2009; 0.75% of 290,000 active; cell-free RecA intein splicing; inhibition, % (concentration not given with the values); in the data active means inhibition above about 30%;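 further: 0% = vehicle wells and 100% = reference inhibitor control wells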
Target sequence (P9WHJ3 whole entry, looked up, canonical isoform): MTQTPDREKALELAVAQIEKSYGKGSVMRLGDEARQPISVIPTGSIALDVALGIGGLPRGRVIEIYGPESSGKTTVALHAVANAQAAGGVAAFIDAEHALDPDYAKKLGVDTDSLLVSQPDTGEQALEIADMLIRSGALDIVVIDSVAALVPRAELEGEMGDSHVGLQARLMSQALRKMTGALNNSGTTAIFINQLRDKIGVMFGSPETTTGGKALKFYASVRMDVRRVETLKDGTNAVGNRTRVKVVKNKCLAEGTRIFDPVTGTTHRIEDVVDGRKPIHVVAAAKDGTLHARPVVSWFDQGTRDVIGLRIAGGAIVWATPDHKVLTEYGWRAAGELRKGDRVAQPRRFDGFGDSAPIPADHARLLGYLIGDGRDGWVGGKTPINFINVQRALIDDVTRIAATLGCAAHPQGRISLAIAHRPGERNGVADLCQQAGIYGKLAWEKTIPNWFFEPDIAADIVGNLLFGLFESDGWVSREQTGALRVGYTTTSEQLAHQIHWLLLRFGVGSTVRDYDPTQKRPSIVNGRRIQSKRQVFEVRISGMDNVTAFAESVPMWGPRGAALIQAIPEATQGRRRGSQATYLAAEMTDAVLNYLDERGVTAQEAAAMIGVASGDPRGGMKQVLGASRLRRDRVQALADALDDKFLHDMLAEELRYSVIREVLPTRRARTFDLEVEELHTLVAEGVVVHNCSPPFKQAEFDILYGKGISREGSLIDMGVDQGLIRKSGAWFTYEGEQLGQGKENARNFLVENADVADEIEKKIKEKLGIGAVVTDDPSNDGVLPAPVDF
An asterisk follows results filed as active; / = not tested or not shown.

SMILES | CCHF vOTU inh | Mtb bLac sens | PfHsp40 yeast | Mtb hypoxia inh | RecA splice inh
CCOC1OC(C(=O)Nc2ccccc2)=CC(c2cn(C(C)=O)c3ccccc23)C1CCCO (stereo unspecified) | / | / | / | 12 | /
COC(=O)[C@@]12CCCCN1C(c1ccc(SC3CCCCC3)cc1)C1C(=O)N(C)C(=O)C12 (stereo partly specified) | / | / | / | 4 | /
Cc1cc(C(=O)N/N=C/c2c(C)[nH]n(-c3ccccc3)c2=O)n[nH]1 | 17 | 2 | 0 | / | 55*
COc1cccc(-c2sc3ccc(OC)cc3c2-c2ccc(OCCN(C)C)cc2)c1 | 16 | 100 | 31* | / | /
COc1ccccc1C=NNc1cn[nH]c(=O)c1Cl | / | / | / | 3 | /
CCCCN(C)S(=O)(=O)c1cc(Br)cc2c1N(C(=O)C1CC1)CC2 | / | 0 | 132* | 5 | 0
COC(=O)[C@@]12C[C@@H](CC(=O)NCc3ccccc3)C(=O)N(Cc3cccc4ccccc34)C1=CCC(C)(C)C2 | 17 | / | / | / | /
CC(CNC(=O)C1CCCCC1)NC(=O)C1CCCCC1 (stereo unspecified) | 7 | 1 | 80* | 5 | 6
Cc1cccc(OCC(=O)Nc2cc(Cl)ccc2-n2cncn2)c1C | 11 | 2 | 1 | 8 | 4
CC(=NNC(=O)C1CC1)c1ccc(C)cc1C | / | / | / | 0 | /
Oc1ccc(CNc2ccccc2F)c2cccnc12 | 14 | 95 | 39* | 11 | -3
COc1ccc2c(c1)C1C(CO2)C(c2ccccc2)[C@]2(C)C(=O)Nc3cc(OC)c(OC)cc3C(=O)N12 (stereo partly specified) | / | / | / | 0 | /
CN1CCN(C=C2SC(=S)NC2=O)CC1 | / | / | / | 14 | /
CC(C)NC(=S)NC(=O)c1ccc(-c2ccccc2)cc1 | 8 | 1 | 59* | 12 | -2
O=C(/C=C/c1cn(CC(O)CN2CCCCC2)c2ccccc12)c1ccccc1 (stereo unspecified) | 0 | / | -2 | 33* | 1
CCCCCc1ccc(OCCCC[n+]2ccc(C)cc2)c(CCCCC)c1 | 17 | 100 | 0 | / | 6
CC(=O)Nc1ccc2c(c1)Cc1cc(N3C(=O)C=CC3=O)ccc1-2 | -4 | / | 668* | 20 | /
COC(=O)c1ccc2cc(OC)cc([N+](=O)[O-])c2n1 | 0 | / | 37* | / | /
OCC#CCSc1nnc(-c2ccccc2Br)o1 | 4 | 33 | 0 | 41* | 3
COc1ccc(CC(N)c2csc(NC(=O)NCc3ccccc3)n2)cc1 (stereo unspecified) | 7 | / | / | / | /
O=C1CCCN1CCCN=c1c([N+](=O)[O-])nn(-c2ccc(Cl)cc2)n1O | 4 | / | 3 | 46* | -9
O=C(O)c1cccc2c3c([nH]c12)CCCC3 | 3 | -10 | 128* | 0 | -4
c1ccc(-c2nnsc2-c2ccccc2)cc1 | 17 | -15 | 0 | 10 | 2
COc1ccc(C2C=CCN(C(=O)c3ccc(C)cc3)CC(=O)N2Cc2ccc(F)cc2)cc1 (stereo unspecified) | / | / | / | 13 | /
COc1ccc(-n2c(C)cc(C(=O)CN3C(=O)c4ccccc4C3=O)c2C)cc1 | -8 | 5 | 0 | 7 | -1
SMILES | CCHF vOTU inh | Mtb bLac sens | PfHsp40 yeast | Mtb hypoxia inh | RecA splice inh
CN(C)c1ccc(C(=O)n2nnc3ccccc32)cc1 | 7 | 9 | -2 | 18 | 49*
CCOc1cc([N+](=O)[O-])cc(/C=N/NC(=O)c2c(-c3ccccc3)noc2C)c1O | / | -3 | 261* | / | 2
Cc1cccc(CSc2nnnn2-c2ccccc2)c1 | 2 | -3 | 33* | 11 | 7
COc1cccc(C2=CC(=O)CC(c3ccc(Cl)cc3)C2)c1 (stereo unspecified) | / | / | / | 22 | /
O=C(c1ccco1)c1coc2c1cc(O)c1ccccc12 | 18 | 0 | -1 | 14 | 45*
O=C1NCCCc2c1oc1ccc(O)cc21 | 11 | -12 | 0 | 1 | -2
CN(C)c1ccc(C(C[N+](=O)[O-])c2c(N)n(C)c(=O)n(C)c2=O)c(F)c1C#N (stereo unspecified) | 4 | 100 | 140* | 16 | -1
COc1cccc(/C=C/C(=O)c2ccc(NS(=O)(=O)c3ccc(C)cc3)cc2)c1 | 12 | 9 | 1 | 5 | 34*
CC(C)C(=O)NC(c1ccco1)c1ccc2cccnc2c1O (stereo unspecified) | -9 | 11 | 297* | / | -4
FC(F)(F)c1ccc(CN2CCN(Cc3ccco3)CC2)cc1 | -16 | -6 | 50* | -1 | -6
CN(C)CCC=C1c2ccccc2Sc2ccc(Cl)cc21 | / | / | / | 19 | /
CCCCCOc1ccc(/C=c2\sc3nc(=O)c(-c4ccccc4)nn3c2=O)cc1OC | -4 | -6 | -1 | / | -4
COc1ccc(-n2c(NC(=O)c3ccc(Br)o3)c(C#N)c3nc4ccccc4nc32)cc1 | / | / | / | 5 | 0
CC1CCN(CCC2CCCN2S(=O)(=O)c2cccc(O)c2)CC1 (stereo unspecified) | / | / | / | 2 | /
CN(C)CCN=Cc1c(O)n(Cc2ccc3c(c2)OCO3)c(=O)c2ccccc12 | -11 | 3 | 0 | 4 | 3
Cc1cccc(C(=O)NC(=S)NNC(=O)Cc2ccccc2)c1 | 1 | 99 | 229* | 5 | 9
CCOC1OC(=O)C(Cl)=C1Nc1ccccc1C (stereo unspecified) | -1 | 98 | 0 | / | -2
COc1ccc(NC(=O)CON=C2CCCc3nonc32)cc1 | / | / | / | 7 | /
O=C(CN1C(=O)C(=Cc2ccccc2)SC1=S)Nc1cccnc1 | / | / | / | 3 | /
CN(C)N=Cc1ccc(P(c2ccc(C=NN(C)C)o2)c2ccc(C=NN(C)C)o2)o1 | / | / | / | 9 | /
C#CCOC1CC(n2ccc(NC(=O)c3ccccc3)nc2=O)OC1CO (stereo unspecified) | / | / | / | 20 | /
O=C(O)c1ccc(N/N=C/C=C/c2ccccc2)cc1 | 2 | -1 | 458* | / | -1
O=C(CSc1nnc(-c2ccco2)o1)NCCc1ccccc1 | 9 | 99 | 0 | 38* | /
CN(C)C(=O)N1CCC(C(=O)NC2CCCCCCC2)CC1 | -23 | 1 | 33* | 6 | -2
O=C(NN=Cc1ccc(OCC(=O)N2CCCCC2)cc1)c1ccccc1O | / | / | / | 11 | /
CC(=NN=C1SCC(=O)N1c1ccccc1)c1ccc(C)cc1 | / | / | / | -15 | /
Cc1cc(C)nc(SCc2cc(=O)c(OC(=O)c3ccc(S(=O)(=O)N4CCCC4)cc3)co2)n1 | 8 | -2 | 130* | 13 | 0

Compound activity from PubChem BioAssay.
